# Measured values taken from PubChem BioAssay (NCATS).
# Inconclusive results are not listed. Where a call stands in place of a potency, no number is given. Values without a mark were called inactive. Calls of active or inactive are those of the source. Calls follow the shape of the dose curve; as a rule, active = well fitted inhibition curve with a large enough effect; inconclusive = small, poorly fitted or top-dose-only effect; inactive = flat fitted curve, though single readings scatter.
# Assays:
# Assay in all cases: Cytotoxic Profiling of Annotated Libraries Using Quantitative High-Throughput Screening (AID 1296008); also: nearly all actives have a fitted effect of over 60% in size
# Conditions in all cases: Five cell lines viability, CellTiter-Glo ATP luminescence, 48-72 h; max response: hits give low values
# [1] = tested on: CRL-7250
# In short: (§1)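 Compounds were pin-transferred onto cells and incubated 48 or 72 hr at 37 degree Celsius, 95% humidity. CellTiter-Glo was added, plates sat 10 min at room temperature, then ATP-coupled luminescence was imaged as the viability read-out.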
# [2] = tested on: HEK293
# In short: as §1
# [3] = tested on: HaCat
# In short: as §1
# [4] = tested on: KB-3-1
# In short: as §1
# [5] = tested on: NIH3T3
# In short: as §1
# Potency is read from the fitted curve at half-maximal effect.
structure (smiles),measurement,setting,value
C=C(C)[C@H]1O[C@H]2CC[C@@]3(C)[C@@](O)(CC[C@H]4[C@@H]5OC(C)(C)[C@H]6C[C@@H]7C(=C)Cc8c(Cl)cc9[nH]c(c5c9c8[C@@]76O)[C@@]43C)[C@]23O[C@@H]3[C@H]1O,max response,[1],-5.7%
same,outcome,[2],inactive
same,max response,[3],4.01%
same,outcome,[4],inactive
same,max response,[5],-2.87%
C[C@@]12C[C@@H](c3ccoc3)OC(=O)C1CC[C@]1(C)[C@H]2[C@H]2C=C[C@]1(O)C(=O)O2 (stereo not given in full),outcome,[1],inactive
same,outcome,[2],inactive
same,max response,[3],-0.33%
same,max response,[4],3.68%
same,outcome,[5],inactive
COC1CC(=O)C23C(=O)NC(CC(C)C)C2C(C)=C(C)C(OO)C3/C=C(\C)CCC(O)C1O (stereo not given),outcome,[1],inactive
same,max response,[2],3.17%
same,outcome,[3],inactive
same,outcome,[4],inactive
same,outcome,[5],inactive
COC(=O)[C@@]12C(=O)C(C)C(=O)[C@]1(C)C(C)=C[C@H]1[C@]3(C=O)CC[C@H](OC(C)=O)C(C)(C)[C@H]3CC[C@@]12C (stereo not given in full),outcome,[1],inactive
same,outcome,[2],inactive
same,outcome,[3],inactive
same,max response,[4],6.62%
same,max response,[5],3.28%
CN1CCC[C@@H]1Cc1c[nH]c2ccc(Nc3ncccc3[N+](=O)[O-])cc12,outcome,[1],inactive
same,max response,[2],-20.4%
same,max response,[3],-5.05%
same,max response,[4],-5.99%
same,outcome,[5],inactive
CCN1C[C@]2(COC)[C@H](O)C[C@H](OC)[C@]34[C@@H]5C[C@]6(O)[C@H](OC(=O)c7ccccc7)[C@@H]5[C@@](O)([C@H]([C@H](OC)[C@H]23)[C@@H]14)[C@@H](O)[C@@H]6OC,outcome,[1],inactive
same,outcome,[2],inactive
same,max response,[3],1.58%
same,max response,[4],2.1%
same,outcome,[5],inactive
C=CC(C)(C)c1[nH]c2cccc3c2c1C[C@@H]1[C@@H]3[C@@H](OC(C)=O)[C@H](C)CN1C,max response,[1],-2.45%
same,outcome,[2],inactive
same,outcome,[3],inactive
same,max response,[4],4.47%
same,outcome,[5],inactive
O=C(N1CCOCC1)N1CCN(c2ccc(Cl)cc2)CC1,outcome,[1],inactive
same,max response,[2],-0.253%
same,outcome,[3],inactive
same,max response,[4],6.75%
same,outcome,[5],inactive
COC1CC(O[C@H]2CC[C@]3(C=O)C4CC[C@]5(C)[C@@H](C6=CC(=O)OC6)CC[C@]5(O)[C@@H]4CC[C@]3(O)C2)OC(C)C1O[C@@H]1O[C@H](CO)[C@@H](O)[C@H](O)[C@H]1O (stereo not given in full),Potency,[1],96.8 nM (active)
same,Potency,[2],153 nM (active)
same,Potency,[3],1530 nM (active)
same,Potency,[4],273 nM (active)
same,outcome,[5],inactive
CC(C)(C)c1cc(C(C)(C)C)c2c(c1)C(O)(C(F)(F)F)C(=O)O2 (stereo not given),outcome,[1],inactive
same,max response,[2],1.2%
same,outcome,[3],inactive
same,outcome,[4],inactive
same,outcome,[5],inactive
C=C(CO)C(=O)O[C@H]1C/C(C)=C/CC/C(CO)=C/[C@H]2OC(=O)C(=C)[C@H]12,max response,[1],-2.43%
same,max response,[2],-5.5%
same,outcome,[3],inactive
same,outcome,[4],inactive
same,outcome,[5],inactive
CCCN1CCO[C@H]2c3cc(O)ccc3OC[C@@H]21,outcome,[1],inactive
same,outcome,[2],inactive
same,max response,[3],3.96%
same,outcome,[4],inactive
same,outcome,[5],inactive
COC(=O)C12C(=O)C(C)(O)C(=O)C1(C)C(C)=CC1C34CCC(OC3=O)C(C)(CO)C4CCC12C (stereo not given),outcome,[1],inactive
same,max response,[2],4.01%
same,max response,[3],0.667%
same,outcome,[4],inactive
same,outcome,[5],inactive
CC(N)Cc1c[nH]c2ccccc12 (stereo not given),max response,[1],-5.98%
same,outcome,[2],inactive
same,max response,[3],-7.15%
same,outcome,[4],inactive
same,outcome,[5],inactive
CC1=CC2/C=C(\C)CCC(O)C3OC(C)(C)OC3CC(=O)OC23C(=O)NC(CC(C)C)C3C1C (stereo not given),max response,[1],0.49%
same,max response,[2],2.48%
same,outcome,[3],inactive
same,outcome,[4],inactive
same,outcome,[5],inactive
CC[C@H]1CN2CC[C@H]1C[C@H]2[C@H](O)c1ccnc2ccc(OC)cc12,outcome,[1],inactive
same,max response,[2],-14.1%
same,outcome,[3],inactive
same,max response,[4],0.288%
same,outcome,[5],inactive
OC1(c2ccc(Cl)cc2)c2ccccc2C2=NCCN21 (stereo not given),outcome,[1],inactive
same,max response,[2],-19.8%
same,max response,[3],0.153%
same,max response,[4],7.32%
same,outcome,[5],inactive
C[C@H]1C(=O)O[C@H]2[C@H](O)[C@]34C5OC(=O)[C@]3(O[C@@H]3OC(=O)[C@H](O)C34[C@H](C(C)(C)C)[C@H]5O)C12O (stereo not given in full),outcome,[1],inactive
same,max response,[2],-8.69%
same,outcome,[3],inactive
same,outcome,[4],inactive
same,outcome,[5],inactive
C[C@]12CC[C@@H](O)C[C@H]1CC[C@@H]1[C@@H]2CC[C@]2(C)C(=O)CC[C@@H]12,max response,[1],-3.83%
same,max response,[2],-17.8%
same,max response,[3],-0.89%
same,outcome,[4],inactive
same,outcome,[5],inactive
C/C=C(\C)C(=O)OC1C(C)OC(OC2C(C)OC(OC3CCC4(C)C(=CCC5C4CCC4(C)C(C(C)OC6OC(COC7OC(CO)C(O)C(O)C7O)C(O)C(O)C6O)CCC54O)C3)CC2OC)C(O)C1OC (stereo not given),max response,[1],-8.85%
same,max response,[2],-2.95%
same,outcome,[3],inactive
same,max response,[4],0.359%
same,outcome,[5],inactive
